Here are results for 38 sequences from the OligoGym collection.
Also: reference of the scale not given here.

The target in the first assay is KRBA1. Put plainly: pooled miR-30 sensor sort-seq; sequence = guide strand. Particulars: shRNA.
With TTCTTCACTGTGTGATCTGTGG, the sensor-assay potency score (higher = more potent) was -0.539.
On the same count and under the same terms, the same measure for TTGTCTGCTGTCCAGTTCCTGG: -1.35; for TTCTCCAGCTGAGAAACCGGGC: -0.802.
The same measure, in the same setting: the same measure for TCTGAGACCTAGAGTCTCCTGG: -0.0756.
On the same count and under the same terms, the same measure for TTGTCGGCAGTTTTGATGGGGA: -0.192; for TTTGTCGGCAGTTTTGATGGGG: 0.519; for TTGGCTGCAACTCTGGGTCTTC: -0.346.
Regarding TTCACTGTGTGATCTGTGGGGT, the sensor-assay potency score (higher = more potent) worked out at 0.493.
Regarding ATTTGATTGAATCTGAGCCAAG, the sensor-assay potency score (higher = more potent) is -1.53.
Still for that read-out and setting: the same measure for TCTTCCATGTCCAAGCTCCAGG: -1.05; for TAGAGGACAGCAGCTGCTGGGA: -1.32; for TCTCCAAACAAGAACTCTGGGA: -0.424.

The next assay addresses KRBA2. The assay is described as above. As to conditions: shRNA.
Turning to TTGCTTTCTACTAACTTTGTTA, the sensor-assay potency score (higher = more potent) amounted to 0.0117.
Still for that read-out and setting: with ATTGAGCTCATGAACAACCTGG the figure was -0.217; with TAACAAGACACTGACCACCTCA, 0.174.
On the same count and under the same terms, the same measure for TGAACTTGAACTCACCATCGGC: 0.0582; for TAAGACAATAACTTCTTTGGTG: 0.507; for TTTAGCTTCTTTAACTTCCTTT: 0.674.
The same measure, in the same setting: the same measure for TTGCTGTTGTAACTTTTGCTTT: -1.09; for TATAAGACAATAACTTCTTTGG: -0.185.
Regarding TGTGTCTCTGTAGCAATCCTTT, the sensor-assay potency score (higher = more potent) is -1.24.
Still for that read-out and setting: with TTGAGCTCATGAACAACCTGGT the figure was 0.411.

For a further assay, the target named is KRCC1. The assay is described as above. Particulars: shRNA.
The sequence TTCTTAGAGACTACATCTCGGC gave a sensor-assay potency score (higher = more potent) of -0.216.
On to TTTTTCTGAGAAACAGTCCCTC, for which the sensor-assay potency score (higher = more potent) was -0.167.
Still for that read-out and setting: with TTTCTTAGAGACTACATCTCGG the figure was -0.234; with TTCTGTACTGACATGTACGGTT, -0.0449.
The same measure, in the same setting: the same measure for TTCTCTTATGCTTAGACCGCTC: -0.386; for TTCTTGTTGATTAAAGTTCAGG: -0.822; for TTGATGAGTACTGGTACTGTTA: -0.491.
TTATCTGAGGAGAAGTGCTTGT had a sensor-assay potency score (higher = more potent) of 0.253.
In the case of TTGTTGATTAAAGTTCAGGGGT, the sensor-assay potency score (higher = more potent) was -0.113.
Still for that read-out and setting: the same measure for TTTCTGTACTGACATGTACGGT: -0.751.
In turn, TTAACCTCTCCTTTGTACCCAC displayed a sensor-assay potency score (higher = more potent) of -0.366.
Still for that read-out and setting: with TTAGAGACTACATCTCGGCTTT the figure was 0.863.

A further assay addresses KRI1. The assay is described as above. As to conditions: shRNA.
Turning to TTTGTAAAAGTCCCGCTCCTGC, the sensor-assay potency score (higher = more potent) is -0.976.
TTACTTTCCGCAGCTTCTCCAG had a sensor-assay potency score (higher = more potent) of -1.11.
Same read-out and setting: with TAACCTTCCTCTCGTAGTCCTT the figure was -0.514; with TTCTGCAGCAAACTGGAGCCGC, -0.837.
